High-throughput results as filed in PubChem BioAssay.
TSHR antag: Antagonists of the Thyroid Stimulating Hormone Receptor: HTS campaign | Thyrotropin receptor (Homo sapiens), P16473 | TSHR-expressing cells, TSH-stimulated cAMP HTRF, 2 h; stronger effect = lower value | activity change, negative = inhibition, % at 11.5 µM | 0.2% of 330,000 active | AID 504810, 2011;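 active means activity change below a set negative limit, meaning inhibition stronger than a set level, cut at about -70% in these data; inconclusive means activity change between two set negative limits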; further: on the % scale 0 is the no-effect control and ±100 the full control effect
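Antagonism was scored as loss of TSH-driven cAMP in TSHR cells, stimulated with 4nM TSH (EC80) for 2 hours at 37 deg C and detected by homogeneous HTRF competition immunoassay.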
PLK1 PBD inh: qHTS for Inhibitors of PLK1-PDB (polo-like kinase 1 - polo-box domain): Primary Screen; Serine/threonine-protein kinase PLK1 (Homo sapiens), P53350; Plk1 PBD binding of FITC phosphopeptide, fluorescence polarization; 2.8% of 360,000 active; Potency, µM, without a hit: max response, negative = inhibition, usual class: inhibitors; further: potency means the concentration at half of the fitted maximal effect; series mostly up to about 57 µM; on the % scale 0 is the no-effect control and ±100 the full control effect; nearly all actives have a fitted effect of over 65% in size
VDR inhibitor: Inhibitors of the vitamin D receptor (VDR): qHTS; Vitamin D3 receptor (Homo sapiens), P11473; VDR-SRC2-3 peptide fluorescence polarization, 2 h; Potency, µM, without a hit: max response, negative = inhibition, usual class: inhibitors; 0.93% of 400,000 active; further: potency means the concentration at half of the fitted maximal effect; on the % scale 0 is the no-effect control and ±100 the full control effect
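Fluorescence polarization assay measuring small-molecule disruption of VDR binding to the coregulator peptide SRC2-3. Compounds were pin-transferred (23 nl) into the reagent mix and incubated 2 h at room temperature before reading.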
uPA surface inh: qHTS for Inhibitors of Cell Surface uPA Generation; Potency, µM (top dose mostly 38.3 µM), inactives show at the highest dose activity change, negative = inhibition, usual class: inhibitors; 0.31% of 330,000 active; cell surface uPA generation assay, qHTS; active means well fitted inhibition curve with a large enough effect; inconclusive means small, poorly fitted or top-dose-only effect; inactive means no such curve, though single readings can be large or run the other way; tested in mouse RAW 264.7 cells; further: potency means the concentration at half of the fitted maximal effect; on the % scale 0 is the no-effect control and ±100 the full control effect; nearly all actives have a fitted effect of over 55% in size
TSG101-PTAP inh: qHTS Assay for Iinhibitors of HIV-1 Budding by Blocking the Interaction of PTAP/TSG101 | Fluorescence polarization, FITC-PTAP peptide / Tsg101 binding | AID 493005, 2010 | Tumor susceptibility gene 101 protein (Homo sapiens), Q99816 | 340,000 tested, under 10 active | Potency, µM (series often up to 115 µM), for inactives: top-dose activity change, negative = inhibition, actives largely listed as inhibitors; active means well fitted inhibition curve with a large enough effect in the main read-out, with a control signal flat, not every such curve was filed as active; inconclusive means small, poorly fitted or top-dose-only effect, or effect the other way, or a change in a side signal; inactive means no such curve, though single readings can be large or run the other way; further: potency means the concentration at half of the fitted maximal effect; % of control where 0% means no effect
Target sequence (Q99816 whole entry, looked up): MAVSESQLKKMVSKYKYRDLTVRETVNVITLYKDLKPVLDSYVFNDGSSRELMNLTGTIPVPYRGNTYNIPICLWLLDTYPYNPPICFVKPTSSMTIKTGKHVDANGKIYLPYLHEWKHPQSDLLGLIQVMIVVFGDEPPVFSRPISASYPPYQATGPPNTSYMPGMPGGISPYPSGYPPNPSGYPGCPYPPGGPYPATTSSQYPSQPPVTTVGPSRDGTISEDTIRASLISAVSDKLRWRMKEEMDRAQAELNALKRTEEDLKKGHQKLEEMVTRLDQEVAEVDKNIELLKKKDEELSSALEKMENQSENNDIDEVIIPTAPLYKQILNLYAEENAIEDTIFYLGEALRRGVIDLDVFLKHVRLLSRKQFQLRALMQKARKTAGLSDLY
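Tsg101 binding domain (10 uM final) was mixed with compound and a FITC-labeled PTAP peptide (50 nM final) in HEPES pH 7.5 buffer with NaCl, Tween 20, EDTA and TCEP; fluorescence polarization was read after 20 min at r.t.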
An asterisk follows results filed as active; ? = inconclusive; · = no result shown. Shown are actives, neighbours in structure and some others; about 3.1% of the full set was active somewhere. Unless noted, the call rests on the fitted dose curve; in most records, active means well fitted curve in the direction sought with a large enough effect; inconclusive means small, poorly fitted or top-dose-only effect, or another doubt; inactive means no such curve, though single readings can be large; an effect the other way counts as inactive or inconclusive.

SMILES	TSHR antag	PLK1 PBD inh	VDR inhibitor	uPA surface inh	TSG101-PTAP inh
COC(=O)c1ccc(NC(=O)CN2C(=O)CSC2=O)cc1	·	-10%	1%	0%	-7%
COc1cccc(NC(=O)C(=O)NCCc2csc3nc(-c4ccccc4C)nn23)c1	·	·	6%	·	·
COc1ccc2nc3ccccc3[n+]([O-])c2c1	·	12µM*	-7%	-4%	?
O=C(CCl)Nc1cccc(S(=O)(=O)NC2=NCCCCC2)c1	1	-12%	13%	2.5µM*	0%
CCc1ccc(C(=O)c2cn(CC(=O)Nc3ccc4c(c3)OCO4)c3ccc(CC)cc3c2=O)cc1	·	·	4%	·	·
Cc1cc(NC(=O)CSc2nc(-c3ccccc3C)nc3c2c(=O)n(C)c(=O)n3C)no1	·	·	-3%	·	·
COCCNC(=O)C(=O)NNS(=O)(=O)c1ccc2ccccc2c1	2	19µM*	?	0%	0%
CCOC(=O)c1ccc(N2C(=O)C=CC2=O)cc1	4	3.8µM*	50µM*	-10%	-4%
N#CC1=C(S)N(c2ccccc2)C(c2ccc(-c3cccc(Cl)c3)o2)NC1=O (stereo not drawn)	-1	24µM*	?	15%	0%
Cc1ccc(C)c(NC(=S)NNC(=O)c2ccco2)c1	4	19µM*	-23%	·	-7%
O=C(N/N=C/c1ccccc1Cl)c1nc2ccc([N+](=O)[O-])cc2c(=O)[nH]1	7	24µM*	?	5%	-6%
Cc1noc(NS(=O)(=O)c2ccc(N/C=C\C(=O)c3ccc(Br)cc3)cc2)c1C	5	27µM*	-13%	-23%	-10%
CCOC(=O)C1=C(C)N=c2s/c(=C/c3ccco3)c(=O)n2C1c1cccc(OC)c1 (stereo not drawn)	-29	-2%	16%	4%	1%
CC(C)Cc1nnc(NC(=O)CC(C)c2ccccc2)s1 (stereo not drawn)	-10	-15%	-18%	3%	-14%
O=S(=O)(Nc1ccccc1Cl)c1cc(NC(=S)NCCN2CCOCC2)ccc1Cl	-9	-29%	-17%	-4%	-1%
CCOC(=O)Cc1csc(N/N=C\c2cccc(Br)c2)n1	-13	24µM*	?	1%	-1%
COc1ccc(C(=O)N(Cc2ccco2)Cc2cccs2)cc1	·	·	-13%	·	·
O=C(N/N=C/c1ccc[nH]1)c1ccc(Cl)cc1	7	-4%	-14%	-10%	-3%
CC(=O)N1c2ccc(S(=O)(=O)NC(CC(=O)O)c3ccc(Br)cc3)cc2CC1C (stereo not drawn)	-11	27µM*	?	-1%	0%
Cc1cccc(N2C(=O)N(Cc3ccc(C(C)(C)C)cc3)c3ccccc3S2(=O)=O)c1	·	·	11%	·	·
COc1cccc(-c2csc(NC3OC(=O)c4c3ccc(OC)c4OC)n2)c1 (stereo not drawn)	2	-14%	-13%	-6%	-4%
O=C(CN1C(=O)c2ccccc2S1(=O)=O)NCCSCc1cccc(Cl)c1	-96*	-16%	18%	0%	-2%
CC(=O)Nc1ccc(S(=O)(=O)NC(C)C(=O)NC(C)c2ccccc2)cc1 (stereo not drawn)	1	12µM*	-29%	5%	-1%
C=CCSc1nc2c(c(=O)[nH]c(=O)n2C)n1CC	7	24µM*	-16%	-11%	1%
C=CCNC(=O)c1ccc(NC(=O)C2=CSCCO2)cc1	-136*	-8%	-6%	?	-4%
SMILES	TSHR antag	PLK1 PBD inh	VDR inhibitor	uPA surface inh	TSG101-PTAP inh
CC(=O)N1c2ccccc2C2(O)N=C(C)SC12 (stereo not drawn)	-24	5.3µM*	?	11%	0%
C=CCn1c(SCC)nc2sc3c(c2c1=O)CCc1ccccc1-3	-14	-10%	-9%	·	-9%
C=Cn1cc[n+](CC(=O)c2cc(C(C)(C)C)c(O)c(C(C)(C)C)c2)c1	16	-3%	-11%	11%	-1%
Cc1ccc(C(=O)N/C(=C\c2ccc(F)cc2)C(=O)NCCCn2ccnc2)cc1	-5	0%	-10%	0%	-3%
COc1ccc(NC(=S)NCCc2ccccc2)c(C)c1	11	-4%	1%	4%	-6%
O=C(NCC1CCCN(C(=O)c2cccc(C(F)(F)F)c2)C1)c1ccc(F)cc1 (stereo not drawn)	-132*	-18%	10%	0%	-2%
CC1=CC(=NOC(=O)/C=C/c2ccccc2)C=C(C)C1=O	-15	19µM*	?	-3%	-3%
CCOc1ccc(N2C(=O)C(Cl)=C(N3CCOCC3)C2=O)cc1	-3	-20%	28µM*	-6%	0%
CCCC(C)c1nnc(NC(=O)CS(=O)(=O)Cc2ccccc2)s1 (stereo not drawn)	-11	14µM*	?	4%	-4%
Cc1ccc2nc(N3C(=O)C(O)=C(C(=O)c4ccco4)C3c3cccs3)sc2c1 (stereo not drawn)	82	27µM*	?	-15%	-8%
CCCCSCCCNC(=O)c1cn(CC)c2ccc(S(=O)(=O)N3CCCCCC3)cc2c1=O	·	·	3%	·	·
Cc1c(N=Cc2cc3c(cc2[N+](=O)[O-])OCO3)cccc1[N+](=O)[O-]	·	?	89µM*	0%	-9%
Cc1ccc(C(=O)n2nc(C)c(S(=O)(=O)N3CCCCCC3)c2C)cc1C	·	·	2%	·	·
CN(C)CCNc1ncnc2c1ncn2[C@H]1CN(Cc2ccco2)C[C@@H](CO)O1	·	-17%	·	·	·
COc1ccc2c(c1)O[C@H](c1ccc3c(c1)OCO3)[C@@H](OC(=O)NS(=O)(=O)c1ccc(C)cc1)C2=O	·	·	9%	·	·
COc1ccc(C2C=C(c3ccccc3)Nc3ncnn32)cc1 (stereo not drawn)	4	-21%	2%	-6%	-9%
Cc1cc(Cl)n2c(nc3cc(F)c(F)cc32)c1C#N	-73*	?	16µM*	-8%	-2%
C=C(C)CSc1cc(C)c(C#N)c2nc3ccccc3n12	-12	27µM*	-17%	-8%	0%
CC(=O)Nc1ccccc1NC(=O)C/C(C)=N/NC(=O)c1ccccn1	15	27µM*	-24%	?	-5%
CCOC(=O)C1=C([Si](C)(C)C)c2ccccc2N(S(=O)(=O)C(F)(F)F)C1C(=O)OCC (stereo not drawn)	·	·	4%	·	·
COc1cc(/C=C2\N=C(c3ccccc3)OC2=O)ccc1OC(C)=O	22	-12%	-9%	?	-5%
Cc1ccc(OCC(=O)Nc2ccc(OCc3cc(=O)n4ccsc4n3)cc2)cc1C	·	·	-6%	·	·
Cc1ccc2oc(Nc3nc(C)c(C)c(C)n3)nc2c1	0	-5%	-21%	11%	1%
CCCCCSc1nc2c(c(=O)[nH]c(=O)n2C)n1CC	·	21µM*	?	?	-1%
Cc1cc(NC(=O)CSc2ncnc3sc4c(c23)CCC(C)C4)no1 (stereo not drawn)	-2	·	·	·	·
